# Measurements as given in PubChem BioAssay AID624267 (The Scripps Research Institute Molecular Screening Center, 2012).
# The campaign covered roughly 360,000 compounds. About 1,400 (0.39%) were called active. Rule as the data show it: active = inhibition above about 21%; inactive = the rest. For the sample, actives were picked, then their nearest neighbours and some compounds at random.
# Target: Receptor-interacting serine/threonine-protein kinase 2 (Homo sapiens) (UniProt O43353)
# Assay: inhibitors of RIPK2 association with NOD2 – fluorescence, CHO cells, BLA complementation, primary screen (AID 624267);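 also: 0% = vehicle only and 100% = reference blocker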
# Conditions: CHO BLA complementation NOD2-RIPK2, CCF4 ratio; at 4.98 µM; hits give high values
# Sequence of Receptor-interacting serine/threonine-protein kinase 2 (Homo sapiens) (O43353 whole entry, looked up): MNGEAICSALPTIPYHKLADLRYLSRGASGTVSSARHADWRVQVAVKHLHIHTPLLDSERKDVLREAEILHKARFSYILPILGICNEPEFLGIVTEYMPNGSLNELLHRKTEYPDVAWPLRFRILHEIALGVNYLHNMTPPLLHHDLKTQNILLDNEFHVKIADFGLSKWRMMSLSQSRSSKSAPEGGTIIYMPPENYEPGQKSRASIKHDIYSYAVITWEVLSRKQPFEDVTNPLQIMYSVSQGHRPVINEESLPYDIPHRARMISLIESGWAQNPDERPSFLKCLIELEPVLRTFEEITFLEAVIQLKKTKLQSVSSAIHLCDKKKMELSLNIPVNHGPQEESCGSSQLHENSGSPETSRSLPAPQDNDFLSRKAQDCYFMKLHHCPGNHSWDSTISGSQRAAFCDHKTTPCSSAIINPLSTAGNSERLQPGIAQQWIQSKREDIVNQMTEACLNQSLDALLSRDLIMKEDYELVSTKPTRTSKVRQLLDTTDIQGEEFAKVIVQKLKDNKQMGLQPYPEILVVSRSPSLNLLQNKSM
row,SMILES,inhibition
1,N#Cc1cccc(NC(=O)COC(=O)c2ccccc2C(=O)c2ccc(Cl)c([N+](=O)[O-])c2)c1,39.9% (active)
2,COc1ccc(NC(=O)COC(=O)c2n[nH]c3ccccc23)c(OC)c1,2.43% (inactive)
3,O=C(NC1=CC(=O)c2ccccc2C1=O)c1ccccc1,60.6% (active)
4,CC(C)c1cc(C(=O)N/N=C/c2ccoc2)c(O)c(C(C)C)c1,-15.4% (inactive)
5,O=C(CCN1CCc2ccccc2C(O)(c2ccccc2)C1)c1ccc2c(c1)OCCO2 (configuration not stated),26.2% (active)
6,Brc1ccc(C2=CC(c3ccco3)n3ncnc3N2)cc1 (configuration not stated),24.6% (active)
7,Cc1ccc(C)c(NS(=O)(=O)c2c(C)[nH]c(C)c2C(=O)N2CCCCC2)c1,-5.02% (inactive)
8,N#Cc1cc([N+](=O)[O-])ccc1NC(=O)COC(=O)c1cnccn1,-8.54% (inactive)
9,CC(OC(=O)c1cc2ccccc2o1)C(=O)Nc1ccc(N2CCOCC2)cc1 (configuration not stated),-6.36% (inactive)
10,CCOc1ccc2c(=O)c(-c3ccc4c(c3)OCCCO4)c(C)oc2c1,-5.36% (inactive)
11,O=C1NC(=O)C2C1C(c1ccc([N+](=O)[O-])cc1)=NN2Cc1ccccc1 (configuration not stated),43.2% (active)
12,CCCc1cc(=O)oc2c(C)c(OCC(=O)Nc3ccccn3)ccc12,-2.73% (inactive)
13,O=S(=O)(c1ccc(OCC(O)CN2CCN(c3ccccc3Cl)CC2)cc1)N1CCOCC1 (configuration not stated),-2.63% (inactive)
14,FC(F)Oc1ccccc1C1CC(c2ccc(Br)s2)Nc2ncnn21 (configuration not stated),-2.05% (inactive)
15,NC(CSC12CC3CC(CC(C3)C1)C2)C(=O)O (configuration not stated),2.91% (inactive)
16,COc1cccc(C(=O)OCc2cc(=O)oc3c(C)c(C)ccc23)c1OC,-0.79% (inactive)
17,COc1ccc(OC)c(C(C)NC(=S)Nc2ccc(S(=O)(=O)Nc3ncccn3)cc2)c1 (configuration not stated),2.38% (inactive)
18,O=C(O)/C=C/C(=O)NNc1ccc([N+](=O)[O-])cc1,-11.2% (inactive)
19,CCc1cccc(C)c1NS(=O)(=O)c1c(C)nc2sccn2c1=O,6.35% (inactive)
20,NC(=O)COc1ccccc1C(=O)NC12CC3CC(CC(C3)C1)C2,2.45% (inactive)
21,NC(Cc1ccccc1)c1csc(Nc2cc(Oc3ccccc3)ncn2)n1 (configuration not stated),-5.36% (inactive)
22,CC(C=Cc1ccccc1)=NNS(=O)(=O)c1ccc([N+](=O)[O-])cc1,3.79% (inactive)
23,O=C1/C(=C\c2ccc([N+](=O)[O-])cc2)CS(=O)(=O)C/C1=C/c1ccc([N+](=O)[O-])cc1,44.6% (active)

row,SMILES,inhibition
1,O=C(CNC(=O)c1ccccc1)NCC(=O)OCc1ccc(Cl)cc1,1.19% (inactive)
2,C/C(=N\NS(=O)(=O)c1ccc(Cl)cc1)c1ccc(NC(=O)c2ccco2)cc1,7.02% (inactive)
3,COCCCNC(=O)Cn1c(=O)n(Cc2ccccc2Cl)c(=O)c2cc(OC)c(OC)cc21,-13.8% (inactive)
4,O=C(CSc1ncn[nH]1)Nc1nc2c(F)c(F)c(F)cc2s1,2.77% (inactive)
5,Cc1cccc(C)c1NC(=O)CCS(=O)(=O)c1cccc2nsnc12,7.27% (inactive)
6,COc1ccc(C(C[N+](=O)[O-])n2nc(C)cc2C)cc1 (configuration not stated),26.6% (active)
7,NS(=O)(=O)c1cccc(NC(=O)COC(=O)c2cc([N+](=O)[O-])ccc2N2CCCC2)c1,-11.1% (inactive)
8,O=C(CSc1ncn[nH]1)Nc1nsc(-c2ccccc2)n1,1.03% (inactive)
9,COc1ccc(OC)c(CN2C(=O)CCC2(C)C(=O)NC2CCCCCC2)c1 (configuration not stated),-0.24% (inactive)
10,O=C(COc1nsnc1N1CCOCC1)Nc1ccccc1Cl,-6.94% (inactive)
11,O=C(Nc1ccccc1Cl)/C(Cl)=C(\Cl)S(=O)c1ccccc1 (configuration not stated),70.5% (active)
12,COC(=O)C1=C(C(=O)c2ccc(C)cc2)C(c2ccccc2)n2nnnc2N1 (configuration not stated),2.81% (inactive)
13,O=C1C(=O)N(c2ccccc2)c2ccccc21,9.77% (inactive)
14,Cn1c(SCC(=O)NC2CCCCC2)nnc1-c1ccc(N)cc1,-8.42% (inactive)
15,CN1CCC[C@@H]1CCO[C@](C)(c1ccccc1)c1ccc(Cl)cc1,14.6% (inactive)
16,Cc1ccc(C(=O)N2CCC(n3nccc3NC(=O)Nc3cccc(F)c3)CC2)cn1,-2.88% (inactive)
17,COc1ccccc1C(=O)Nc1nc2nc(-c3ccccc3)cc(=O)n2[nH]1,-2.48% (inactive)
18,O=C(Nc1ccc(CSc2ccccc2)cc1)c1ccc(CN2CCOCC2)cc1,-2.26% (inactive)
19,COc1ccc(C[C@H]2CN3C(=NC[C@H]3C)N2CCNC(=O)CCC2CCCCC2)cc1,-3.4% (inactive)
20,Cc1cccc(NC(=O)Cn2c(=O)n(Cc3ccccc3)c(=O)c3c(C)c(C)sc32)c1,-1.85% (inactive)
21,Cc1cccc(CS(=O)(=O)c2ncc(Cl)c(C(=O)Nc3ccc(F)cc3)n2)c1,95.7% (active)
22,O=[N+]([O-])/C=C/c1ccc2c(ccn2Cc2ccccc2)c1,87.9% (active)
23,O=C(NN1C(=O)C2C3C=CC(O3)C2C1=O)c1ccccc1 (configuration not stated),-0.12% (inactive)

row,SMILES,inhibition
1,O=C(CCCN1C(=O)CSc2ncccc21)N1CCN(c2cccc(C(F)(F)F)c2)CC1,3.16% (inactive)
2,C[C@@H]1CN([C@H](C)CO)C(=O)c2cc(-c3ccc(F)cc3)cnc2O[C@H]1CN(C)C(=O)c1ccc(F)cc1,-5.43% (inactive)
3,O=C(O)CCS(=O)(=O)c1ccc(-c2ccccc2)cc1,-5.35% (inactive)
4,CN(C)S(=O)(=O)c1cccc(C(=O)OCC(=O)N2CCCC2=O)c1,-8.86% (inactive)
5,CCCOC(=O)c1ccc(N2C(=O)c3ccccc3C2=O)cc1,1.19% (inactive)
6,COc1ccc(C(C(=O)NCc2ccccc2)n2c(=O)c(-c3ccccc3)nc3ccccc32)cc1 (configuration not stated),-6.05% (inactive)
7,CC(C)(C)OC(=O)N1CCC(NC(=O)c2[nH]cnc2C(=O)N[C@@H](Cc2ccccc2)C(=O)OCc2ccccc2)CC1,30.1% (active)
8,O=[N+]([O-])c1cc(S(=O)(=O)NCCc2ccccn2)ccc1Cl,5.34% (inactive)
9,Cc1ccccc1CS(=O)(=O)CC1(O)CCN(C(=O)c2cccc(C(F)(F)F)c2)CC1,-2.24% (inactive)
10,O[C@H]1CN(Cc2cccs2)[C@@H](c2ccc(Cl)cc2)C[C@@H]1n1cc(C2CC2)nn1,5.68% (inactive)
11,CC(C)CC(=O)N=C1SC2CS(=O)(=O)CC2N1CCc1ccccc1 (configuration not stated),-9.18% (inactive)
12,COc1cc(/C=C(\C#N)c2nc3c(s2)CC(C)CC3)ccc1O (configuration not stated),23.2% (active)
13,CCn1cc(C(=O)NCC2COc3ccccc3O2)c2cc(OC)c(OC)cc2c1=O (configuration not stated),-5.84% (inactive)
14,CCSc1ccccc1C(=O)Nc1ccc2c(c1)OCO2,1.86% (inactive)
15,CC(C)N(Cc1nnc(-c2ccccc2Br)o1)C(=O)c1cc(Cl)nc2ccccc12,-10.3% (inactive)
16,COc1ccc(C(CNC(=O)COc2ccc([N+](=O)[O-])cc2)N2CCCCC2)cc1 (configuration not stated),0.77% (inactive)
17,CC(=O)Nc1ccc(NC(=O)C(C)OC(=O)c2ccccc2C(=O)c2ccc(Cl)c([N+](=O)[O-])c2)cc1 (configuration not stated),3.48% (inactive)
18,COc1cccc(CNC(=O)COC(=O)CN2C(=O)NC3(CCCCC3C)C2=O)c1 (configuration not stated),-6.08% (inactive)
19,CC(C)CNC(=S)NNC(=O)c1nn(C)cc1Cl,-4.5% (inactive)
20,COc1cc2[nH]c(O)c(C=O)c2cc1OC,-11.7% (inactive)
21,COc1ccccc1C(=O)NCCC(=O)NC1=NCCS1,-0.45% (inactive)
22,CCOc1ccc(-c2nnc3ccc(SC)nn23)cc1,9.56% (inactive)
23,CC(C)(C)n1nc2c(c1NC(=O)c1ccc(S(=O)(=O)N3CCCC3)cc1)CS(=O)C2 (configuration not stated),1.52% (inactive)

row,SMILES,inhibition
1,O=C1N(c2ccc(Cl)cc2)C(c2ccc(Cl)cc2)N2CCCN12 (configuration not stated),8.61% (inactive)
2,COC(=O)N1CN(C(=O)OC)CN(C(=O)OC)C1,-12.2% (inactive)
3,O=C(NN=Cc1ccc(N2CCOCC2)cc1)c1cc2ccccc2cc1O,30.5% (active)
4,Cn1c(SCC(=O)C(C)(C)C)nnc1-c1ccccn1,2.6% (inactive)
5,Cc1ccc(C(=O)CN2C(=O)NC3(CCOc4ccccc43)C2=O)s1 (configuration not stated),-4.27% (inactive)
6,Cc1ccc2[nH]c(C)c(CCNC(=O)NC3CCCCC3)c2c1,10.4% (inactive)
7,CCN(C(=O)Cc1nc(N)n[nH]1)C1(C(=O)Nc2ccccc2)CCCCC1,-2.08% (inactive)
8,CC(C)(C)C1CCC(C(=O)NCC(c2cccs2)N2CCOCC2)CC1 (configuration not stated),2.5% (inactive)
9,CC(C)(C)C(=O)/C(C#N)=C/c1ccc(O)cc1,-19.2% (inactive)
10,COC(=O)[C@]1(C)CCC[C@@]2(C)C3CC[C@]4(OC(C)=O)C[C@@]3(CCC21)CC4=NO (some centres not stated),6.55% (inactive)
11,CCOC(=O)C1=C(C)Nc2sc(C(=O)c3ccc(Br)cc3)c(N)c2C1c1ccc(C(=O)OC)cc1 (configuration not stated),27% (active)
12,COC(=O)Cc1cc(=O)oc2c(C)c(O)ccc12,33.2% (active)
13,C[C@@H](NC(=O)c1nc[nH]c1C(=O)N1CCN(C(=O)OC(C)(C)C)CC1)c1ccccc1,1.84% (inactive)
14,O=C1CC(C(F)(F)C(F)(F)C(F)(F)C(F)(F)F)=Nc2ccccc2N1,24.9% (active)
15,C/C(=C/c1ccccc1)C(=O)N1CCN(c2ccccc2)CC1,-2.58% (inactive)
16,CCc1nn(CCCC(=O)Nc2ccc(C)cc2C)c(=O)c2cc3occc3n12,4.65% (inactive)
17,COc1cc(NS(=O)(=O)c2ccc3ccccc3c2)c2ncccc2c1,29.3% (active)
18,CCOc1ccc(/C(O)=C2/C(=O)C(=O)N(Cc3cccnc3)C2c2ccc(N(C)C)cc2)c(C)c1 (configuration not stated),-5.35% (inactive)
19,COc1ccc(-c2nc3cnccn3c2NC(C)(C)CC(C)(C)C)cc1O,7.55% (inactive)
20,CC(=O)Oc1ccc(C)cc1N1C(=O)c2ccc(C(=O)O)cc2C1=O,-5.17% (inactive)
21,O=C(CN1CCOCC1)Nc1c2c(nc3c1CCC3)CCC2,-11.5% (inactive)
22,CC(=O)Nc1cccc(Nc2ccc(C#N)cc2)c1,3.65% (inactive)
23,COc1ccc(NC(=O)/C(Cl)=C(/Cl)S(=O)Cc2ccc(C)cc2)cn1 (configuration not stated),95.1% (active)
